Consider 68 compounds from ChEMBL document CHEMBL4513216, “Probing the Open Global Health Chemical Diversity Library for Multistage-Active Starting Points for Next-Generation Antimalarials” (ACS Infect Dis, 2020).

Screen size: about 68,000 compounds; about 2,700 (4%) showed an effect of 50% or more. Many of the other results were omitted from the sample, so strong results are more common in it than they were.

This assay has as its system Plasmodium berghei. Nature of the assay: Screen against P. berghei liver stage (PbLuc), transformed with Luciferase, at 2uM. In kind it is functional, HepG2. The conditions noted are these: tested at 2 uM.
On to `O=C(NS(=O)(=O)c1cc(Cl)ccc1Cl)c1cccc2c1OCCO2`, for which the INHIBITION is on record as -55.23%.
The same measure for `CCCNC(c1cccnc1)c1ccc(F)cc1F` (stereo not drawn): -3.32%; for `Cn1cc(C(=O)N2CCOc3ccccc32)ccc1=O`: -31.6%.
The same measure for `CC(C)CN1C(=O)CO[C@@H]2CNC[C@H]21`: 70.31%.
The same measure for `Cc1csc(CN(CC2CCCO2)C(=O)c2cccnc2C)n1` (stereo not drawn): -5.92%; for `CC(=O)N1CC2(CCCC2)c2ccccc21`: 3.01%.
As to `COc1ncc(C(=O)N2CCC3(CC2)C(=O)Nc2ccccc23)cn1`, the INHIBITION came out at 50.32%.
The same measure for `Cc1ccc(C(=O)N2CCc3ccc(=O)n(CCN(C)C)c3CC2)o1`: 5.77%; for `Cn1cc(Br)c(=O)c(NS(=O)(=O)c2ccc(Cl)cc2)c1`: 4.67%.
The same measure for `CNc1nc(C2CCCN(C(=O)C(C)(C)OC)C2)nc2c1CN(C)CC2` (stereo not drawn): -11.02%.
The same measure for `Cc1ccccc1C(=O)NCCCN1CCc2ccccc2C1`: -13.46%; for `Cc1cnc(NC2CCN(CC(=O)Nc3ccccc3)CC2)nc1C`: 76.82%; for `Cc1cc(CN(C)CCN(C)c2ccccc2)no1`: 7.62%.
For `CN(C)c1ccc(C(=O)NCCCNc2ccc(C(F)(F)F)cn2)cc1`, the INHIBITION came out at 25.74%.
The same measure for `CCCNC(=O)NCc1nc(C)c(C)o1`: 22.34%; for `O=C(c1nc(=O)[nH][nH]1)N1CCCCCC1`: 33.9%; for `O=C(Nc1ccc2c(c1)OCO2)N1CCN(CCn2ccnc2)CC1`: 58.59%.
`Cc1cnc(N2CC[C@@H]3O[C@@H](COCc4ccccn4)CC[C@@H]32)nc1`: the INHIBITION came out at -7.26%.
On to `COCCS(=O)(=O)NC(C)c1ccc(-n2nc(C)cc2C)cc1` (stereo not drawn), for which the INHIBITION was -25.82%.
The figure for `COc1c(C2CCCN2C(=O)c2cnc[nH]2)c(C)nn1C` (stereo not drawn) is -7.41%; for `Cc1noc(CNC(=O)[C@@H](C)NC(=O)OC(C)(C)C)n1` it is -29.78%.
The figure for `CN1C[C@@H](n2cnc(-c3ccccc3)c2-c2nccn2C)C[C@H]1C(=O)O` is 28.07%; for `Cc1ccc(C(=O)N2CCC3(CC2)CN(CCN(C)C)C(=O)O3)c(F)c1` it is 57.34%; for `COCCN1CCN(Cc2csc(-c3cnn(C)c3)n2)CC1` it is -20.82%.
`O=C(CC1CCCO1)NCc1ccc(Br)cc1F` (stereo not drawn): the INHIBITION worked out at -7.89%.
The figure for `O=C(O)CSc1nnc(-c2ccn[nH]2)n1-c1ccccc1C(F)(F)F` is -43.98%.
The figure for `Cc1cc(C)n(CC(C)NC2CCN(Cc3cccc(O)c3)CC2)n1` (stereo not drawn) is 32.71%; for `CC(C)n1ccnc1CN1CCOC(CC2CCCCC2)C1` (stereo not drawn) it is 63.23%.
The same measure for `COCCN(CCOC)C(=O)NC1CCCCC1`: -20.08%; for `Cc1cc(N2Cc3cnn(CCO)c3C2)nc(-c2ccccc2)n1`: 67.53%.
On to `Cc1cnn(C2CCCN(C(=O)c3cn(-c4ccccc4)nc3C)C2)c1` (stereo not drawn), for which the INHIBITION is reported as 86.75%.
The same measure for `Cn1ccc(C(=O)N2CCC(Cc3cccc4cccnc34)C2)n1` (stereo not drawn): 9.79%.
The figure for `CCC(c1nc(CC(C)C)nn1-c1ccccn1)n1cccn1` (stereo not drawn) is -72.12%.
The figure for `Cc1nc(-c2ccncc2)ncc1C(C)NC(=O)Cn1ccccc1=O` (stereo not drawn) is 10.02%; for `CN1CCN2C(=O)N(C3CCCCC3)C[C@H]2C1` it is -22.32%.
Turning to `CCN(CC)C(=O)C1CCCN(CC(=O)Nc2c(C)nn(CC)c2C)C1` (stereo not drawn), the INHIBITION is 23.58%.
Take `Cc1nc(CC(=O)N2CCCCC2Cn2cccn2)cs1` (stereo not drawn): the INHIBITION came out at 60.64%.
In the case of `COCCN1C[C@@H]2CC[C@H]1CN(Cc1nc3ccccc3n1C)C2`, the INHIBITION came out at 20.14%.
Consider `COc1cccc(CN2CCCC3(CCN(C(=O)[C@H]4CCCO4)C3)C2)c1` (stereo partly drawn), for which the INHIBITION turned out to be 21.89%.
Regarding `CNC(=O)CCc1cc(C)nc(C2CCN(c3ccccc3)CC2)c1`, the INHIBITION is -107.54%.
The same measure for `CN(C)c1nccc(N(C)C2CCOCC2)n1`: 19.59%; for `CC(c1ccco1)N(C(=O)c1cccc(C#N)c1)C1CC1` (stereo not drawn): 32.93%; for `CC(C)N(C)Cc1cc(=O)n2c(n1)CN(C(=O)c1cnccn1)CCC2`: -14.64%.
The same measure for `NC(=O)NC(=O)C(c1ccccc1)N1CCN(Cc2ccccc2)CC1` (stereo not drawn): 16.8%.
The same measure for `CC(C)(C)CCN1CCN(c2snc(Cl)c2C#N)CC1`: 58.29%; for `O=C(NCCCn1cccn1)N1CCCC1c1cccs1` (stereo not drawn): -13.45%.
With `COCC[C@]1(O)CCN(Cc2ccccn2)C[C@H]1C`, the INHIBITION was 5.39%.
The figure for `Cc1nc(CNC(C)c2cccc(N3CCCC3=O)c2)cs1` (stereo not drawn) is 65.57%; for `CC(C)c1noc(C[S+]([O-])CC(=O)Nc2cc(F)ccc2F)n1` (stereo not drawn) it is 12.35%; for `CN(CCc1ccncc1)Cc1nccn1Cc1ccccc1` it is 33.78%.
The same measure for `CCN1CCC(NC(=O)CN2CCCC2Cn2nc(C)nc2C)CC1` (stereo not drawn): -2.82%; for `CC(C)NC(=O)C1CCc2nnc(CNC(=O)c3ccc(Cl)cc3Cl)n21` (stereo not drawn): 5.75%; for `Cc1c(C(=O)N2CC(O)C2)nnn1-c1cccc2cnccc12`: 50.31%.
Regarding `Cc1ccc(-c2cc(CNC(=O)N3CCC(N(C)C)CC3)on2)cc1`, the INHIBITION is recorded as 23.24%.
The figure for `COCCCN1C(=O)CC[C@H]2CN(Cc3ncc[nH]3)CC[C@H]21` is 50.59%; for `CCN1CC2(CC1=O)CN(Cc1ccco1)CCN(C(=O)C(C)C)C2` (stereo not drawn) it is -47.39%; for `Cc1cc(NS(=O)(=O)CC2CCCCO2)ccc1F` (stereo not drawn) it is -40.47%.
Turning to `Cc1ccnc(C2CCN(C(=O)c3cnn(C)c3)CC2)n1`, the INHIBITION is given as 11.74%.
The figure for `COc1ncccc1CNC(=O)c1cc(F)cc(Br)c1` is 58.69%.
The same measure for `Cc1cc(NCCC(=O)NC(C)C)nc(-c2ccncc2)n1`: -1.96%; for `O=C(C1CN(CC2CC2)CC12CCOCC2)N1CCCC1` (stereo not drawn): 31.41%; for `Cc1c(C(=O)NCC(C)(C)S(C)(=O)=O)cccc1-c1ccccn1`: -62.92%.
The figure for `Cc1nc(C2CCCN2Cc2ccon2)no1` (stereo not drawn) is 1.63%; for `O=C(C1CCOCC1)N1CCOC(CC2CCCCC2)C1` (stereo not drawn) it is 28.91%; for `CCn1cnnc1CNC(=O)N1CCCCCC1` it is -8.32%.
In the case of `CN1CCCN(C(=O)c2ccnn2-c2ccc3ccccn23)CC1`, the INHIBITION is recorded as -25.2%.
The same measure for `O=C(NCCCN1CCOCC1)c1ccnc(OCc2ccccc2)c1`: -47.27%; for `Cc1ccc(C2COCCN2C(=O)c2ccc(CN(C)C)cc2)o1` (stereo not drawn): 27.84%.
